Assay [1] deals with DLD1. In words: cell viability (CellTiter-Glo) relative to plate median (fraction of plate median); higher = more viable cells. The settings on record: 10 µM, treatment time 24 h. A digest of the protocol: (§1)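 Colorectal cancer cell lines carrying stably transduced lentiviral TCF/Wnt firefly luciferase reporters (7TFP or TCF4/Wnt) were plated in 384-well plates and treated 24 h later with kinase inhibitor library compounds at a final 10 µM for 24 h. Firefly luciferase or CellTiterGlo luminescence was read on parallel plates with a Tecan F500 reader. Signals were normalised per well to the plate median in webcellHTS2 (additive, no log transformation), and values are the mean of two independent replicates.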
Background: Cellular ATP, detected with luciferase, serves as a proxy for viable cell number.

Assay [2] deals with HCT116. The assay is described as above. As to conditions: 10 µM; treatment time 24 h; reporter: TCF4/Wnt. The procedure, abridged: as §1
Assay [3] deals with SW480. Described as above. The settings on record: 10 µM; treatment time 24 h; reporter: 7TFP. The procedure, abridged: as §1
Assay [4] deals with DLD1. Briefly: TCF/Wnt firefly luciferase reporter signal relative to plate median (fraction of plate median); higher = higher Wnt reporter signal. The settings on record: 10 µM, treatment time 24 h. The procedure, abridged:
as §1
In general terms: A reporter such as luciferase makes a cellular process visible.

Assay [5] relates to HCT116. Described as above. As to conditions: 10 µM; treatment time 24 h; reporter: TCF4/Wnt. A digest of the protocol: as §1
Assay [6] has as its system SW480. The assay is described as above. The settings on record: 10 µM; treatment time 24 h; reporter: 7TFP. The procedure, abridged: as §1

The record followed here is the supplement of paper PMC6522484.

Structures can show the parent of a compound that is named as a salt. ± gives the standard deviation of the averaged measurements.

In the case of `Cc1ccc(NC(=O)c2ccc(CN3CCN(C)CC3)cc2)cc1Nc1nccc(-c2cccnc2)n1` [Imatinib Mesylate], the cell viability with DLD1 [1] (reporter: 7TFP) was 0.9835 ± 0.0064; with DLD1 [1] (reporter: TCF4/Wnt), 0.907 ± 0.17; with HCT116 [2], 0.91 ± 0.024; in the assay with SW480 [3], 0.984 ± 0.066. The “TCF/Wnt firefly luciferase reporter signal” value with DLD1 [4] (reporter: 7TFP) was 2.07 ± 0.14; with DLD1 [4] (reporter: TCF4/Wnt), 1.51 ± 0.4; in the assay on HCT116 [5], 1.32 ± 0.47; in the assay on SW480 [6] it was 1.73 ± 0.15.
In the case of `C[C@@H]1CN(CC(=O)Nc2ccc3c(c2)Cc2cccc(-c4cc(=O)cc(N5CCOCC5)o4)c2S3)C[C@H](C)O1`, the cell viability worked out at 0.7975 ± 0.00071 in the assay with DLD1 [1] (reporter: 7TFP), 0.878 ± 0.043 in the assay on DLD1 [1] (reporter: TCF4/Wnt), 0.957 ± 0.012 in the assay with HCT116 [2] and 0.952 ± 0.058 with SW480 [3]. The “TCF/Wnt firefly luciferase reporter signal” value in the assay on DLD1 [4] (reporter: 7TFP) was 1.3 ± 0.092; with DLD1 [4] (reporter: TCF4/Wnt) it was 1.32 ± 0.11; in the assay with HCT116 [5] it was 1.33 ± 0.66; in the assay on SW480 [6], 1.23 ± 0.071.
`Cn1cnc(N)c2ncnc1-2` [3-Methyladenine]: the cell viability was 1.07 ± 0.078 with DLD1 [1] (reporter: 7TFP), 1.11 ± 0.12 in the assay on DLD1 [1] (reporter: TCF4/Wnt), 1.13 ± 0.014 in the assay on HCT116 [2] and 0.867 ± 0.1 in the assay with SW480 [3]. The “TCF/Wnt firefly luciferase reporter signal” value with DLD1 [4] (reporter: 7TFP) turned out to be 1.17 ± 0.13; in the assay with DLD1 [4] (reporter: TCF4/Wnt) it was 1.12 ± 0.11; in the assay with HCT116 [5], 1.03 ± 0.066; with SW480 [6], 0.733 ± 0.24.
`CNC(=O)c1cc(Oc2ccc(NC(=O)Nc3ccc(Cl)c(C(F)(F)F)c3)c(F)c2)ccn1` [Regorafenib (BAY 73-4506)]: the cell viability was 1.04 ± 0.021 in the assay on DLD1 [1] (reporter: 7TFP), 0.985 ± 0.092 in the assay with DLD1 [1] (reporter: TCF4/Wnt), 1 ± 0.024 in the assay with HCT116 [2] and 1.13 ± 0.014 in the assay with SW480 [3]. For the same compound, the “TCF/Wnt firefly luciferase reporter signal” value worked out at 0.816 ± 0.21 in the assay with DLD1 [4] (reporter: 7TFP), 0.7185 ± 0.005 in the assay on DLD1 [4] (reporter: TCF4/Wnt), 0.742 ± 0.34 with HCT116 [5] and 1.03 ± 0.31 in the assay on SW480 [6].
Consider `CN1CC[C@H](c2c(O)cc(O)c3c(=O)cc(-c4ccccc4Cl)oc23)[C@H](O)C1` [Flavopiridol hydrochloride], for which the cell viability stood at 1.27 ± 0.2 in the assay with DLD1 [1] (reporter: 7TFP), 1.24 ± 0.092 with DLD1 [1] (reporter: TCF4/Wnt), 0.865 ± 0.29 with HCT116 [2] and 1.36 ± 0.11 in the assay with SW480 [3]. In addition, the “TCF/Wnt firefly luciferase reporter signal” value in the assay on DLD1 [4] (reporter: 7TFP) is 0.393 ± 0.14; in the assay with DLD1 [4] (reporter: TCF4/Wnt) it was 0.227 ± 0.069; with HCT116 [5] it was 0.196 ± 0.047; in the assay on SW480 [6], 0.869 ± 0.0099.
Consider `C#Cc1cccc(Nc2ncnc3cc(OCCOC)c(OCCO)cc23)c1`, for which the cell viability in the assay on DLD1 [1] (reporter: 7TFP) stood at 0.923 ± 0.073; in the assay on DLD1 [1] (reporter: TCF4/Wnt), 0.988 ± 0.045; in the assay with HCT116 [2] it was 1.22 ± 0.064; in the assay with SW480 [3], 0.961 ± 0.013. For the same compound, the “TCF/Wnt firefly luciferase reporter signal” value with DLD1 [4] (reporter: 7TFP) was found to be 0.821 ± 0.11; in the assay with DLD1 [4] (reporter: TCF4/Wnt), 0.819 ± 0.14; with HCT116 [5] it was 0.804 ± 0.012; with SW480 [6], 1.05 ± 0.098.
On to `C[C@]1(O)C[C@@H](c2nc(-c3ccc4ccc(-c5ccccc5)nc4c3)c3c(N)nccn32)C1` [Linsitinib (OSI-906)], for which the cell viability in the assay on DLD1 [1] (reporter: 7TFP) is 0.876 ± 0.018; in the assay with DLD1 [1] (reporter: TCF4/Wnt), 0.856 ± 0.15; in the assay with HCT116 [2] it was 0.82 ± 0.0099; in the assay on SW480 [3], 0.995 ± 0.021. The “TCF/Wnt firefly luciferase reporter signal” value in the assay on DLD1 [4] (reporter: 7TFP) was 1.11 ± 0.078; with DLD1 [4] (reporter: TCF4/Wnt), 1.33 ± 0.23; with HCT116 [5], 1.29 ± 0.12; with SW480 [6], 1.27 ± 0.057.
`COc1ccc2c3n(c(=NC(=O)c4cccnc4)nc2c1OC)CCN3`: the cell viability in the assay with DLD1 [1] (reporter: 7TFP) is 1.005 ± 0.0071; in the assay with DLD1 [1] (reporter: TCF4/Wnt) it was 0.944 ± 0.026; in the assay on HCT116 [2], 0.958 ± 0.028; in the assay with SW480 [3], 1.04 ± 0.042. Further, the “TCF/Wnt firefly luciferase reporter signal” value is 0.858 ± 0.13 with DLD1 [4] (reporter: 7TFP), 1.05 ± 0.1 with DLD1 [4] (reporter: TCF4/Wnt), 1.12 ± 0.13 in the assay with HCT116 [5] and 0.67 ± 0.33 in the assay with SW480 [6].
